The text below walks through data of PubChem BioAssay AID1347071 (National Center for Advancing Translational Sciences (NCATS), 2019).

In all, about 410,000 compounds went through this assay and about 260 (0.063%) were called active. A call without a number means that no potency is given here. Another 2% or so got no clear call; they are omitted. Calls come from the whole dose curve; as a rule, active = well fitted activation curve with a large enough effect; inconclusive = small, poorly fitted or top-dose-only effect; inactive = no such curve, though single readings can be large or run the other way. Many of the other results were omitted from the sample, so actives are more common in it than they were.

This experiment is described as follows: qHTS for compounds that reverse cellular toxicity of Amyloid beta (A-beta) peptide in yeast: Primary Screen. Note: nearly all actives have a fitted effect of over 55% in size. Particulars: yeast expressing A-beta42, growth rescue, OD600, 48 h; series mostly up to 46.1 µM. The source says:
The A-beta peptide is produced by the processing of the amyloid precursor protein (APP) by two proteases, beta and gamma secretases. […] A-beta42 is regarded as the most amyloidogenic form due to its hydrophobicity; however, precisely how A-beta42 induces neurotoxicity is unclear. To understand further this biology and its potential therapeutic implications for human neurodegenerative disease, a quantitative high-throughput screen for compounds that reverse the cellular toxicity of the A-beta peptide was developed. A yeast based screen was used because it recapitulates the salient feature of protein mis-folding disorder accurately. This cell-based phenotypic screen provides a significant, unbiased advantage by letting the compounds and models inform us which proteins or pathways are most relevant. The ideal chemical candidates would therefore have activity in both our primary yeast and secondary neuronal toxicity assays, as well as in mouse models. They will be valuable tools for dissecting diverse protein homeostasis pathologies and could potentially become the focus for future pre-clinical development. For this luminescence assay, inhibition of A-beta rescues the toxic effect in the yeast cell, resulting in increase of signals and the desired phenotype of "Activator". This screen is run against the Molecular Libraries Small Molecule Repository (MLSMR) and the NCGC Sytravon Library Collection.
NIH Chemical Genomics Center [NCGC]
NIH Molecular Libraries Probe Centers Network [MLPCN]
Assay Submitter (PI): Susan Lindquist, Whitehead Institute, Massachusetts Institute of Technology
[1] Vassar R,et al (1999). Beta-secretase cleavage of Alzheimer's amyloid precursor protein by the transmembrane aspartic protease BACE. Science. 286: 735-741.
[2] Yan R, et al (1999). Membrane-anchored aspartyl protease with Alzheimer's disease beta-secretase activity. Nature. 402: 533-536.
Two and a half microliter / well of yeast growth medium were dispensed in a 1536 assay plate. Compounds were pinned using the Kalypsys robotic system followed by addition of 2.5 uL / well yeast solution. The assay plates were incubated at 30 C. After 48 hr, the absorbance signal at 600 nm was obtained using the PerkinElmer ViewLux plate reader to assess yeast growth. The data was normalized to the positive control of an equimolar mixture of ferric chloride (FeCl3) and clioquinol and to the negative control DMSO.
(In general: Quantitative high-throughput screening tests each substance at several concentrations.)
Turning to `Cc1cc(C)cc(-n2ccnc2SCC(=O)Nc2nc3ccccc3s2)c1`, the Potency result was “inactive”.

Regarding `CCOC(=O)C1CCN(c2csc3ccc(C)cc3c2=O)CC1`, the Potency entry was “inactive”. Consider `COc1ccc(OC)c(-n2nnc3c(sc4nc(C)c(Br)c(C)c43)c2=O)c1`, for which the Potency result was “inactive”. For `CCOC(=O)c1cnc2c(C)cc(Cl)cc2c1NCCc1ccc(OC)c(OC)c1` the value was “inactive”. Consider `COCCn1c(CCC(=O)Nc2cc(C)ccc2C)nc2cccnc21`, for which the Potency entry is “inactive”. The result for `CCS(=O)(=O)N1CCC(n2c(C)nc3cccnc32)CC1` reads “inactive”; that for `Cc1ccc(OCCn2c(CNc3ccccc3C)nc3ccccc32)cc1`, “inactive”. For `CCOc1ccc(CNC(=O)c2cc(=O)[nH]c3ccc(S(=O)(=O)N4CCCCC4)cc23)cc1` the value was “inactive”. Regarding `CCN1C(=O)[C@H]2[C@@H](c3ccc(C(F)(F)F)cc3)N[C@]3(CCCN(Cc4ccc(Br)cc4)C3=O)[C@H]2C1=O`, the Potency result was “inactive”. For `COc1cc(OC)cc(-c2nc3nc(C)c(CCC(=O)Nc4ccc(C)cc4)c(C)n3n2)c1` the value was “inactive”; for `O=C(CSc1nccn1-c1ccc(F)cc1)Nc1cccc2ccccc12`, “inactive”; for `O=C(NC1CC(=O)N(c2ccc(Cl)cc2)C1)C1CCCC1` (stereo not given), “inactive”. As to `CCCN(CCC)C(=O)C1CCCN(c2ncnc3c2nc2n3CCCCC2)C1` (stereo not given), the Potency entry is “inactive”. For `CCOc1ccccc1NC(=O)Cn1c(=O)n(Cc2ccccc2)c(=O)c2c(C)c(C(=O)N(C)C)sc21` the value was “inactive”; for `O=C(CSc1nccc(=O)[nH]1)Nc1ccc(N2CCOCC2)c(Cl)c1`, “inactive”; for `CCOC(=O)c1cccc(NC(=O)C(Cc2ccccc2)NS(=O)(=O)c2cccc3nsnc23)c1` (stereo not given), “inactive”. For `Fc1ccc(Nc2nc(SCc3ccccc3Cl)nc3ccccc23)cc1` the value was “inactive”. On to `CCc1ccccc1NC(=O)N1CCN(C(=O)c2nsc3ccccc23)CC1`, for which the Potency result was “inactive”. The result for `Cn1c(=O)cc(OCC(=O)N2CCN(c3ccccc3)CC2)c2ccccc21` reads “inactive”; that for `CC1=C(C(=O)OCc2ccc(C)cc2)C(c2c(Cl)cccc2Cl)CC(=O)N1` (stereo not given), “inactive”; that for `COc1ccc(-c2nc3ccccc3o2)cc1NC(=O)c1cc([N+](=O)[O-])ccc1N1CCOCC1`, “inactive”. Turning to `Cc1ccc(C)c(N2CCN(CCCNC(=O)Nc3ccc(Cl)cc3)CC2)c1`, the Potency entry was “inactive”. For `C=Cc1ccc(Cn2c(C(=O)OC)cc3sc(C)cc32)cc1`, the Potency result was “inactive”. The result for `COc1ccc(-n2ccn(CC(=O)Nc3ccc(C)c(C)c3)c(=O)c2=O)cc1OC` reads “inactive”. For `CSc1nsc(SC)c1NC(=O)OC1CCCCC1` the value was 4.47 µM (active).

Regarding `CCC(=O)Nc1ccccc1-c1nc2ccccc2n(CC(=O)Nc2ccc(C)c(C)c2)c1=O`, the Potency result was “inactive”. Turning to `COc1cc(-c2noc(-c3ccc(N4CCCC4)c([N+](=O)[O-])c3)n2)cc(OC)c1OC`, the Potency result is “inactive”. For `Cc1csc2nc(COC(=O)c3ccc(NC(=O)COc4ccccc4F)cc3)cc(=O)n12` the value was “inactive”; for `COc1ccc(CCNC(=O)Cn2c(=O)n(-c3ccccc3)c(=O)c3c(C)c(C)sc32)cc1OC`, “inactive”; for `CC(C)n1c(=S)[nH]c2cc(C(F)(F)F)ccc21`, 12.6 µM (active).

For the molecule `CCOc1ccc(C(=O)NC(=S)Nc2ccc(N3CCOCC3)c(Cl)c2)cc1[N+](=O)[O-]`, the Potency entry was “inactive”. For `O=S(=O)(Nc1ccc2nc(-c3cccc(Cl)c3)oc2c1)c1ccccc1` the value was “inactive”. The result for `Cc1ccc(Cl)cc1N1CCN(C(=O)c2cccn3c(=O)c4cc(Cl)ccc4nc23)CC1` reads “inactive”. For `Cc1ccc(-c2nc3ccccn3c2Nc2c(C)cccc2C)o1` the value was “inactive”; for `CC(C)(C)NC(=O)NC(=O)COC(=O)Cc1ccc(Cl)cc1Cl`, 11.2 µM (active).

In the case of `CN(Cc1ccccc1)C(=O)c1cc2c(=O)n(C)c3ccccc3c2s1`, the Potency entry was “inactive”. `COc1ccccc1OCCC(=O)OCC(=O)NC(=O)NC(C)(C)C`: the Potency result is “inactive”. For `Cc1ccc(C)c(Nc2nnc(-c3ccc(C)c(S(=O)(=O)N4CCCCC4)c3)c3ccccc23)c1` the value was “inactive”. As to `CCCCn1c(=N)c(S(=O)(=O)c2ccccc2)cc2c(=O)n3cccc(C)c3nc21`, the Potency entry is “inactive”. For the molecule `CCCCN(C)S(=O)(=O)c1ccc(C(=O)Nc2sc3c(c2C(N)=O)CC(C)(C)NC3(C)C)cc1`, the Potency entry was “inactive”. With `COc1cc2nc(SCc3ccc(F)cc3)n3nc(CCn4c(C)nc5ccccc54)nc3c2cc1OC`, the Potency result was “inactive”. For `Cc1ccc(NC(=O)c2nc(S(=O)(=O)Cc3cccc(C)c3)ncc2Cl)cc1` the value was “inactive”; for `Cc1cc(=O)c2cc(C(=O)Nc3cccc(C)c3C)ccc2[nH]1`, “inactive”; for `C#CCOc1ccc(C2CC(=O)Nc3c2c(C)nn3-c2nc(C)cc(C)n2)cc1` (stereo not given), “inactive”.

Turning to `Cn1c(=O)n(Cc2c(F)cccc2Cl)c(=O)c2c1nc1n2CCN1c1ccc(F)cc1`, the Potency result is “inactive”. With `Cc1ccc(S(=O)(=O)c2nc(-c3cccs3)oc2N2CCCCC2)cc1`, the Potency entry was “inactive”. On to `CCN(c1ncnc2c1cnn2-c1ccc(C)cc1)C1CCCCC1`, for which the Potency result was “inactive”.

Consider `COc1cccc(CNCc2c(C(=O)O)n(Cc3ccc(C)cc3)c3cc(C)ccc23)c1OC`, for which the Potency entry was “inactive”.

Turning to `O=C(CSc1nnc(-c2ccccc2F)o1)Nc1cccc(C(F)(F)F)c1`, the Potency result was “inactive”.

Consider `CCCC12CN3CC(C)(CN(C1)C3c1ccccc1Cl)C2=O` (stereo not given), for which the Potency entry is “inactive”. The result for `Cc1ccc2sc(N(Cc3cccnc3)C(=O)C3COc4ccccc4O3)nc2c1C` (stereo not given) reads “inactive”; that for `Cc1ccc(C(=O)CSc2nc(-c3ccccc3)nc3c2CCCC3)c(C)c1`, “inactive”; that for `O=C(CCC1N=C2c3ccccc3N=C(SCc3ccccc3F)N2C1=O)NCCc1ccccc1` (stereo not given), “inactive”.

On to `Cc1ccc(Cl)cc1NC(=O)COC(=O)CC(C)(C)C`, for which the Potency entry was “inactive”.

In the case of `Cc1nnc(N2CCCC(C(=O)NCCN(C)C)C2)c2nn(-c3ccccc3)c(C)c12` (stereo not given), the Potency entry is “inactive”. The result for `COc1cc(OC)c(OC)cc1/C=C/c1nc2cc3ccccc3cc2c(=O)n1-c1ccc(F)c(Cl)c1` reads “inactive”; that for `CC(C)CCNC(=O)CSc1nc2ccccc2nc1Cc1ccc(Cl)cc1`, “inactive”.

For `COc1ccc(OC)c(-c2noc(N3CCN(c4cc(Cl)ccc4C)CC3)n2)c1`, the Potency entry was “inactive”. Take `CCOC(=O)c1c(NC(=O)CSc2cn(CCNC(=O)c3cccc(C(F)(F)F)c3)c3ccccc23)sc2c1CCC2`: the Potency result was “inactive”. Turning to `CCc1cccc(C)c1Nc1c(-c2ccc(N(C)C)cc2)nc2ncccn12`, the Potency entry is “inactive”.
